# Laboratory results published in PubChem BioAssay AID493185 (National Center for Advancing Translational Sciences (NCATS), 2011).
# The source made the active and inactive calls. Entries that show only a call come without a potency. Calls follow the shape of the dose curve; as a rule, active = well fitted activation curve with a large enough effect; inconclusive = small, poorly fitted or top-dose-only effect; inactive = no such curve, though single readings can be large or run the other way.
# Test: Counterscreen for Identifying a Potential Treatment of Ataxia-Telangiectasia: Hit Validation
# Conditions: cell-free AlphaLISA/AlphaScreen artifact counterscreen, PBS only, no cells; series mostly up to 76.9 µM
# Outline: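 Cell-free AlphaLISA counterscreen: compounds (up to 76.7 uM final) in PBS with detection mix of anti-pKAP1 and anti-KAP1 antibodies on donor/acceptor beads plus lysis buffer, incubated 6 hr at 25C before AlphaScreen read.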
# Potency is read from the fitted curve at half-maximal effect.
row,Compound,Potency
1,Cc1nnc(SCC(=O)NC(=O)Nc2ccc3c(c2)OCCO3)n1N,inactive
2,O=C(O)CCCN1C(=O)/C(=C/C=C/c2ccco2)SC1=S,inactive
3,CCOc1ccc(NC2=NCC(=O)N2Cc2cccs2)cc1,inactive
4,COc1ccccc1OC(=O)Nc1ccc(Cl)cc1,6.54 µM (active)
5,COc1ccc2nc(C)cc(Nc3ccc(C(=O)O)cc3)c2c1,inactive
6,Cc1ccc2c(c1)C(c1ccccc1)N(C(=O)CC(C)C)CC(=O)N2 (stereo not given),inactive
7,Cc1c(Cc2ccccc2)c(NCCCO)n2c(nc3ccccc32)c1C#N,inactive
8,COc1ccc(/C=N/Nc2nc(=O)[nH]nc2C)cc1OC,inactive
9,C/C(CCC1CC(C)OC1=O)=N\NC(N)=S (stereo not given),inactive
10,CCOC(=O)c1cccc(N2C(=O)C3C4C=CC(CC4)C3C2=O)c1 (stereo not given),inactive
11,O=c1c2cc(Br)ccc2nc(-c2ccccc2)n1O,inactive
12,C[C@H](NC(=O)OC(C)(C)C)C(=O)NCC1CCC(C(=O)N[C@@H](Cc2ccccc2)C(=O)O)CC1 (stereo not given in full),inactive
13,CC(C)(C)NC(=O)c1cccc2c1-c1ccccc1C2=O,inactive
14,COc1ccccc1-n1c(SCC(N)=O)nc2sc3c(c2c1=O)CCC3,inactive
15,COc1cccc(CNCc2ccc(OC)c3ccccc23)c1OC,inactive
16,COc1ccc(NS(=O)(=O)c2ccc(N3CC(O)=C(c4ccccc4)C3=N)cc2)cc1,inactive
17,CN(C)c1ccc2nc3ccc(=[N+](C)C)cc-3sc2c1,11.6 µM (active)
18,CC(=O)NNC(=O)CN1C(=O)/C(=C/c2ccccc2)SC1=S,inactive
19,COc1ccc(C2(C)CC(C)(C)Nc3ccccc32)cc1 (stereo not given),inactive
20,CC1CCCC(C)N1C(=O)COC(=O)Cc1ccc(Cl)cc1 (stereo not given),inactive

row,Compound,Potency
1,CCOC(=O)c1ccccc1NC(=O)c1ccc2nc[nH]c2c1,inactive
2,Fc1ccc(C2=NOC(c3nnc(-c4ccccc4)o3)C2)cc1 (stereo not given),inactive
3,CCCCC(=O)NC(c1ccco1)c1c(O)ccc2ccccc12 (stereo not given),inactive
4,COc1ccc(NCc2cc(=O)oc3cc(NC(C)=O)ccc23)cc1,inactive
5,O=C(C[n+]1ccc2c(c1)nnn2-c1ccccc1)c1ccc(Cl)cc1,inactive
6,CCOC(=O)C1=C(O)C(=O)N(Cc2ccccc2)C1,inactive
7,Cn1c(=O)oc2cc(S(=O)(=O)N3CCc4ccccc43)ccc21,inactive
8,COc1cccc(/C=N/NC(=O)c2cc3cc([N+](=O)[O-])ccc3s2)c1O,inactive
9,O=C(c1cccc(F)c1)N1CCCC(C(=O)N2CCCCCC2)C1 (stereo not given),inactive
10,N#Cc1c(-c2ccccc2)cc(-c2ccccc2)[nH]c1=O,inactive
11,CCOC(=O)N1CCN(c2nc(N(c3ccccc3)c3ccccc3)nc(-n3ccnc3)n2)CC1,inactive
12,CC(C)(CO)NC(=O)c1ccc2c(c1)C(=O)c1ccccc1-2,inactive
13,COc1ccccc1[C@H]1C(c2cccc(Cl)c2)=NN(c2ccccc2)[C@@H]1CO,29.2 µM (active)
14,COc1ccc(CNC(=O)COc2cccnc2[N+](=O)[O-])cc1OC,inactive
15,COc1cccc(C(=O)NOCc2ccc(C)cc2)c1OC,inactive
16,O=C(NCCCN1CCOCC1)c1ccc2c(c1)N(Cc1cccc(F)c1)C(=O)c1ccccc1S2,inactive
17,COc1ccccc1S(=O)(=O)Nc1ccc(-c2nnc3n2CCCCC3)cc1,inactive
18,CC(C)C1CC(CCN)(c2ccccc2)CCO1 (stereo not given),inactive
19,OC(CN1CCCCC1)Cn1c2ccc(Cl)cc2c2cc(Cl)ccc21 (stereo not given),inactive
20,C=Cc1c(C)c2cc3[nH]c(cc4nc(cc5nc(cc1[nH]2)C(C)=C5CCC(=O)O)C(CCC(=O)O)=C4C)c(C)c3C=C,29.2 µM (active)
